Luciferase inh = qHTS Assay for Inhibitors of Firefly Luciferase; 72,000 compounds, 2.2% hits; Potency, µM (highest dose often 57.1 µM), hits mostly inhibitors; purified firefly luciferase, luminescence, 8 min; AID 411, 2009; Luciferin 4-monooxygenase (Photinus pyralis), P08659; further: nearly all actives have a fitted effect of over 40% in size
Target sequence (P08659 whole entry, looked up): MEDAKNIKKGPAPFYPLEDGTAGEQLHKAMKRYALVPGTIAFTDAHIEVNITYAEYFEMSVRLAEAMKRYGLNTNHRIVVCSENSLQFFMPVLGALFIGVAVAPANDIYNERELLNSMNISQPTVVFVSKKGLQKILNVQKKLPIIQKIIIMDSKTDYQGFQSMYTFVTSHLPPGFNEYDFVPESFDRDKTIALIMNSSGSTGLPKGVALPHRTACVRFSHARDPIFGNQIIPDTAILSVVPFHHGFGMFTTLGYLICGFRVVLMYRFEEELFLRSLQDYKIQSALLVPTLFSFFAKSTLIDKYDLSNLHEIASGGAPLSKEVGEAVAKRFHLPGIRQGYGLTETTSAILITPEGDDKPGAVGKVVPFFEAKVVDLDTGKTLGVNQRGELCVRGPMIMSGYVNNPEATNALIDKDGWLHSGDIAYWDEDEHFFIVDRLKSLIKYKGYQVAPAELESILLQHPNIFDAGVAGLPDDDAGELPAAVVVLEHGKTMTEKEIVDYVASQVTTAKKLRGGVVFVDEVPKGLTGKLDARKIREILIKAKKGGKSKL
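Compounds were tested as concentration series (qHTS) against purified P. pyralis luciferase with luciferin and 10 uM ATP in 50 mM imidazole pH 7.2, 50 mM KCl, 7 mM MgCl2, 0.01% Tween 20, 0.05% BSA. Luminescence was read after 8 min at ambient temperature.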
GBA activity = Glucocerebrosidase | AID 360, 2006 | 48,000 compounds, 1.1% hits | purified enzyme, resorufin glucoside fluorescence (screen aimed at inhibitors), 20 min | Potency, µM | Lysosomal acid glucosylceramidase (Homo sapiens), P04062; in the data active means potency below about 15 µM; inconclusive means mostly about 16 µM to 33 µM;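 further: the screen sought inhibitors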
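Compounds titrated against 0.2 nM normal enzyme, 30 uM resorufin beta-D-glucopyranoside substrate, citrate/phosphate buffer with taurocholate and tween-20, pH 5.9. Reaction ran 20 min at room temperature; fluorescence (Ex 548/Em 600) gave AC50.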
ERK AVP inh = qHTS Assay for Inhibitors of the ERK Signaling Pathway using a Homogeneous Screening Assay. AID 995, 2007. 72,000 compounds, 0.99% hits. HEK293-V1b, vasopressin-stimulated pERK AlphaScreen. Potency, µM (top dose mostly 57.5 µM), actives largely listed as inhibitors; further: nearly all actives have a fitted effect of over 55% in size
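V1b-HEK293 cells; cpd 30 min 37C; 25 nM vasopressin 5 min; lyse 10 min; AlphaScreen beads 5 hr RT. Normalized to DMSO basal and 25 nM vasopressin; AC50 by Hill fit.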
Bst PK mod = Pyruvate Kinase | purified pyruvate kinase, luminescence ATP production; ribose 5-phosphate activator present at AC10 | 51,000 compounds, 1.2% hits | Potency, µM; in the data active means potency below about 11 µM; inconclusive means mostly about 12 µM to 25 µM;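 the screen sought inhibitors and activators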
Of the large screens only hits and unclear results are named; the others gave an inactive call; ! = a repeat was not active. Sampled rows, rich in hits. Any-hit rate of the full collection: about 3.9%. Unless noted, the call rests on the fitted dose curve; in most records, active means well fitted curve in the direction sought with a large enough effect; inconclusive means small, poorly fitted or top-dose-only effect, or another doubt; inactive means no such curve, though single readings can be large; an effect the other way counts as inactive or inconclusive.

c1ccc(CSc2ncn(-c3ccccc3)n2)cc1	Luciferase inh inconclusive (no result: GBA activity, Bst PK mod)
CCOC(=O)c1c(C)nc(-c2ccccc2)nc1NC(C)=O	none (no result: GBA activity, Bst PK mod)
CC(NC(=O)C1CCN(c2nnc(-n3cccc3)s2)CC1)C12CC3CC(CC(C3)C1)C2 (centres undefined)	Bst PK mod 8.2 (no result: GBA activity)
O=C(Nc1nc2c(s1)CCCC2)c1ccc2ncsc2c1	Luciferase inh 3.2µM (no result: GBA activity, ERK AVP inh, Bst PK mod)
COC(=O)[C@@]1(Cc2ccc(OC)cc2)[C@H]2c3cc(C(=O)N4CCCC4)n(CCc4ccc(O)c(OC)c4)c3C[C@H]2CN1C(=O)c1ccccc1	none (no result: Luciferase inh, GBA activity, Bst PK mod)
N#CCCn1c(=O)c(-c2ccc(Cl)cc2)nc2cnc(N3CCNCC3)nc21	none (no result: GBA activity, Bst PK mod)
c1ccc(-c2nc(-n3ccnc3)nc(-n3ccnc3)n2)cc1	Bst PK mod 0.94
FC(F)(F)c1ccccc1-c1ccc2ncnc(NCc3cccs3)c2c1	none (no result: GBA activity, Bst PK mod)
CCCC(=O)Nc1cnc(NC(=O)c2cccc(F)c2)cc1C	Luciferase inh 25µM (no result: Bst PK mod)
Cc1ccc(NC(=O)c2c(O)c3ccccc3n(C)c2=O)nc1	none
Cc1ccc(S(=O)(=O)CC(=O)Nc2ccc(S(=O)(=O)Nc3onc(C)c3C)cc2)cc1	none
CC(C)C(NC(=O)C1CCCCC1)C(=O)Nc1ccc2c(c1)OCCO2 (centres undefined)	Luciferase inh 12.6µM, Bst PK mod inconclusive
O=c1cnc2cnc(N3CCOCC3)nc2n1C1CC1	none (no result: GBA activity, Bst PK mod)
C[C@H](NC(=O)/C(C#N)=C/c1ccc(O)c(O)c1)c1ccccc1	ERK AVP inh 10µM (no result: GBA activity, Bst PK mod)
O=C(Nc1ccc(Cl)cc1)Nc1ccc2c(c1)N1CCN=C1S2	GBA activity inconclusive, ERK AVP inh 32µM
CN(C)/C=N/c1cnc(C(=O)c2ccc(Cl)cc2)n1C	Luciferase inh 13µM (no result: GBA activity, Bst PK mod)
O=C(CN1C(=O)CCC1=O)Nc1nc(-c2nc3ccccc3s2)cs1	Luciferase inh 13µM (no result: GBA activity, ERK AVP inh, Bst PK mod)
COC(=O)c1cccc(NC(=O)c2ccc(S(=O)(=O)N3CCN(C)CC3)cc2)c1	GBA activity inconclusive
Cc1cc(Nc2ccccc2)nc(-c2ccccc2O)n1	ERK AVP inh 32µM (no result: GBA activity)
O=C(CS(=O)(=O)Cc1ccccc1)Nc1nc2c(s1)CCCC2	none
O=c1c(-c2cccs2)nc2cncnc2n1-c1ccccc1	none (no result: GBA activity, Bst PK mod)
COc1ccc2nc(Nc3nc(C)c(C(C)=O)s3)sc2c1	Luciferase inh 16µM, ERK AVP inh inconclusive (no result: Bst PK mod)
COc1ccc(-n2c(C)cc(C(=O)CSc3nn4c(=O)c(C(C)(C)C)nnc4s3)c2C)cc1	Luciferase inh 2µM
C/C=C/COC(=O)c1[nH]c2c(c1C)C(=O)CC(c1ccc(N(C)C)cc1)C2 (centres undefined)	ERK AVP inh inconclusive (no result: GBA activity, Bst PK mod)
CCC/C=C(\CCC)C(NC(=O)Oc1ccc(F)cc1)c1ccc(C(=O)OC)cc1 (centres undefined)	none (no result: Luciferase inh, GBA activity, Bst PK mod)
O=C(Nc1ccc(N2CCCCC2)cc1)c1ccc(F)cc1	Luciferase inh 4µM, ERK AVP inh inconclusive (no result: Bst PK mod)
Cc1ccc(OCC(=O)Nc2ccc(S(=O)(=O)Nc3onc(C)c3C)cc2)cc1	none (no result: GBA activity)
CC(=O)NCc1nc2ccccc2n1C(C)C	none (no result: GBA activity, ERK AVP inh, Bst PK mod)
Cc1noc(C)c1-c1cc(N(C)Cc2ccco2)ncn1	none (no result: GBA activity, Bst PK mod)
O=C(Nc1ccccc1)N1CC=C(c2ccc(F)cc2)CC1	none
Cc1c(C(=O)OCCOc2ccccc2)[nH]c2c1C(=O)CCC2	Luciferase inh 10µM, Bst PK mod inconclusive (no result: GBA activity)
CCS(=O)(=O)NCCc1cc2c(OC)ccc(OC)c2[nH]c1=O	Bst PK mod 11
C/C(Cl)=C/Cn1c(SC(C)C)nc2c1c(=O)[nH]c(=O)n2C	ERK AVP inh 16µM
COc1ccc2nc(NC(=O)c3cnccn3)sc2c1	Luciferase inh 13µM
Cc1[nH]nc(-c2ccc(O)cc2O)c1-c1ccc(Cl)cc1	ERK AVP inh inconclusive
CNC(=O)c1cc2ccccc2o1	none (no result: GBA activity, ERK AVP inh)
CC[C@]1(O)C[C@H]2CN(CCc3c([nH]c4ccccc34)[C@](C(=O)OC)(c3cc4c(cc3OC)N(C=O)[C@H]3[C@@](O)(C(=O)OC)[C@H](OC(C)=O)[C@@]5(CC)C=CCN6CC[C@]43[C@H]65)C2)C1	none (no result: GBA activity, Bst PK mod)
c1ccc2nc(-c3nc4ccccc4o3)ccc2c1	Luciferase inh 1.3µM, GBA activity inconclusive, Bst PK mod 1.5
Cc1cc(NC(=O)C(C)C)ncc1NC(=O)c1cccc(F)c1	none
O=C(Nc1ccc(Nc2ccccc2)cc1)N1CCOCC1	GBA activity 2
O=C(c1ccco1)N1CCC2(CC1)CCN(c1ccccn1)CC2	ERK AVP inh inconclusive (no result: GBA activity, Bst PK mod)
Cc1cc(Nc2cccc(F)c2)nc(-c2ccccc2O)n1	ERK AVP inh 7.9µM
O=C(Nc1cnc2ccccc2c1)N1CCCCC1	Luciferase inh 10µM (no result: GBA activity, Bst PK mod)
CCN1/C(=C/C(=O)c2ccco2)Sc2ccccc21	Luciferase inh 25µM
O=C(c1ccc(F)cc1)c1ccc(N2CCCC2)cc1	none (no result: GBA activity, Bst PK mod)
Cc1cccc(/N=C/c2c(O)cc(C)oc2=O)n1	none
COc1ccccc1NC(=O)CSc1nnc(-c2ccco2)n1Cc1ccco1	Luciferase inh 25µM (no result: Bst PK mod)
c1cc(-c2nc3ccccc3o2)nc(-c2nc3ccccc3o2)c1	none
COc1cccc(-c2cc(=O)c3cc(O)ccc3o2)c1	ERK AVP inh inconclusive (no result: GBA activity, Bst PK mod)
COc1cc(C(=O)N2CCN(C(=O)COc3ccc4ccccc4c3)CC2)cc(OC)c1OC	Luciferase inh 7.9µM (no result: GBA activity, Bst PK mod)
COc1ccccc1NC(=O)Nc1ccc2c(c1)OCCO2	Luciferase inh 13µM
O=C(Nc1ccc(N2CCN(C(=O)c3ccccc3)CC2)cc1)c1ccc(Br)o1	ERK AVP inh inconclusive
CSc1nc(N)c2ncn([C@H]3O[C@H](COP(=O)(O)OP(=O)(O)OP(=O)(O)O)[C@@H](O)[C@@H]3O)c2n1	none (no result: GBA activity, Bst PK mod)
CC(=O)c1sc(N2C(=O)c3oc4ccccc4c(=O)c3C2c2ccc(C)o2)nc1C (centres undefined)	none (no result: GBA activity, Bst PK mod)
CCCCC1=NC2(CCCC2)C(=O)N1Cc1ccc(-c2ccccc2-c2nn[nH]n2)cc1	none (no result: Luciferase inh, GBA activity, Bst PK mod)
Cc1cc(C(=O)NCCC2=CCCCC2)c(C)o1	Luciferase inh 16µM (no result: Bst PK mod)
Cn1cccc1-c1nc2ccc(NC(=O)c3ccccc3)cc2[nH]1	ERK AVP inh inconclusive (no result: GBA activity, Bst PK mod)
O=C(Nc1ccc(N2CCCC2)cc1)c1ccc(Br)o1	Luciferase inh 2.5µM (no result: GBA activity, Bst PK mod)
O=c1cnc2cnc(Oc3ccccc3)nc2n1CCc1ccccc1	none (no result: GBA activity, Bst PK mod)
CCCc1nnc2n1N=C(c1ccc(OC)c(OC)c1)CS2	ERK AVP inh 16µM
O=C(Nc1cnc2ccccc2c1)N1CCOCC1	none
Nc1nc(CSc2ncn(-c3ccccc3)n2)cs1	Luciferase inh 25µM (no result: Bst PK mod)
Cc1cccc(N2CSC3=C(C#N)C(c4ccc(C)o4)CC(=O)N3C2)c1 (centres undefined)	GBA activity 15
